Unmarked numbers belong to inactive results.

Sequence of UniProt Q9HCU4 (Q9HCU4 whole entry): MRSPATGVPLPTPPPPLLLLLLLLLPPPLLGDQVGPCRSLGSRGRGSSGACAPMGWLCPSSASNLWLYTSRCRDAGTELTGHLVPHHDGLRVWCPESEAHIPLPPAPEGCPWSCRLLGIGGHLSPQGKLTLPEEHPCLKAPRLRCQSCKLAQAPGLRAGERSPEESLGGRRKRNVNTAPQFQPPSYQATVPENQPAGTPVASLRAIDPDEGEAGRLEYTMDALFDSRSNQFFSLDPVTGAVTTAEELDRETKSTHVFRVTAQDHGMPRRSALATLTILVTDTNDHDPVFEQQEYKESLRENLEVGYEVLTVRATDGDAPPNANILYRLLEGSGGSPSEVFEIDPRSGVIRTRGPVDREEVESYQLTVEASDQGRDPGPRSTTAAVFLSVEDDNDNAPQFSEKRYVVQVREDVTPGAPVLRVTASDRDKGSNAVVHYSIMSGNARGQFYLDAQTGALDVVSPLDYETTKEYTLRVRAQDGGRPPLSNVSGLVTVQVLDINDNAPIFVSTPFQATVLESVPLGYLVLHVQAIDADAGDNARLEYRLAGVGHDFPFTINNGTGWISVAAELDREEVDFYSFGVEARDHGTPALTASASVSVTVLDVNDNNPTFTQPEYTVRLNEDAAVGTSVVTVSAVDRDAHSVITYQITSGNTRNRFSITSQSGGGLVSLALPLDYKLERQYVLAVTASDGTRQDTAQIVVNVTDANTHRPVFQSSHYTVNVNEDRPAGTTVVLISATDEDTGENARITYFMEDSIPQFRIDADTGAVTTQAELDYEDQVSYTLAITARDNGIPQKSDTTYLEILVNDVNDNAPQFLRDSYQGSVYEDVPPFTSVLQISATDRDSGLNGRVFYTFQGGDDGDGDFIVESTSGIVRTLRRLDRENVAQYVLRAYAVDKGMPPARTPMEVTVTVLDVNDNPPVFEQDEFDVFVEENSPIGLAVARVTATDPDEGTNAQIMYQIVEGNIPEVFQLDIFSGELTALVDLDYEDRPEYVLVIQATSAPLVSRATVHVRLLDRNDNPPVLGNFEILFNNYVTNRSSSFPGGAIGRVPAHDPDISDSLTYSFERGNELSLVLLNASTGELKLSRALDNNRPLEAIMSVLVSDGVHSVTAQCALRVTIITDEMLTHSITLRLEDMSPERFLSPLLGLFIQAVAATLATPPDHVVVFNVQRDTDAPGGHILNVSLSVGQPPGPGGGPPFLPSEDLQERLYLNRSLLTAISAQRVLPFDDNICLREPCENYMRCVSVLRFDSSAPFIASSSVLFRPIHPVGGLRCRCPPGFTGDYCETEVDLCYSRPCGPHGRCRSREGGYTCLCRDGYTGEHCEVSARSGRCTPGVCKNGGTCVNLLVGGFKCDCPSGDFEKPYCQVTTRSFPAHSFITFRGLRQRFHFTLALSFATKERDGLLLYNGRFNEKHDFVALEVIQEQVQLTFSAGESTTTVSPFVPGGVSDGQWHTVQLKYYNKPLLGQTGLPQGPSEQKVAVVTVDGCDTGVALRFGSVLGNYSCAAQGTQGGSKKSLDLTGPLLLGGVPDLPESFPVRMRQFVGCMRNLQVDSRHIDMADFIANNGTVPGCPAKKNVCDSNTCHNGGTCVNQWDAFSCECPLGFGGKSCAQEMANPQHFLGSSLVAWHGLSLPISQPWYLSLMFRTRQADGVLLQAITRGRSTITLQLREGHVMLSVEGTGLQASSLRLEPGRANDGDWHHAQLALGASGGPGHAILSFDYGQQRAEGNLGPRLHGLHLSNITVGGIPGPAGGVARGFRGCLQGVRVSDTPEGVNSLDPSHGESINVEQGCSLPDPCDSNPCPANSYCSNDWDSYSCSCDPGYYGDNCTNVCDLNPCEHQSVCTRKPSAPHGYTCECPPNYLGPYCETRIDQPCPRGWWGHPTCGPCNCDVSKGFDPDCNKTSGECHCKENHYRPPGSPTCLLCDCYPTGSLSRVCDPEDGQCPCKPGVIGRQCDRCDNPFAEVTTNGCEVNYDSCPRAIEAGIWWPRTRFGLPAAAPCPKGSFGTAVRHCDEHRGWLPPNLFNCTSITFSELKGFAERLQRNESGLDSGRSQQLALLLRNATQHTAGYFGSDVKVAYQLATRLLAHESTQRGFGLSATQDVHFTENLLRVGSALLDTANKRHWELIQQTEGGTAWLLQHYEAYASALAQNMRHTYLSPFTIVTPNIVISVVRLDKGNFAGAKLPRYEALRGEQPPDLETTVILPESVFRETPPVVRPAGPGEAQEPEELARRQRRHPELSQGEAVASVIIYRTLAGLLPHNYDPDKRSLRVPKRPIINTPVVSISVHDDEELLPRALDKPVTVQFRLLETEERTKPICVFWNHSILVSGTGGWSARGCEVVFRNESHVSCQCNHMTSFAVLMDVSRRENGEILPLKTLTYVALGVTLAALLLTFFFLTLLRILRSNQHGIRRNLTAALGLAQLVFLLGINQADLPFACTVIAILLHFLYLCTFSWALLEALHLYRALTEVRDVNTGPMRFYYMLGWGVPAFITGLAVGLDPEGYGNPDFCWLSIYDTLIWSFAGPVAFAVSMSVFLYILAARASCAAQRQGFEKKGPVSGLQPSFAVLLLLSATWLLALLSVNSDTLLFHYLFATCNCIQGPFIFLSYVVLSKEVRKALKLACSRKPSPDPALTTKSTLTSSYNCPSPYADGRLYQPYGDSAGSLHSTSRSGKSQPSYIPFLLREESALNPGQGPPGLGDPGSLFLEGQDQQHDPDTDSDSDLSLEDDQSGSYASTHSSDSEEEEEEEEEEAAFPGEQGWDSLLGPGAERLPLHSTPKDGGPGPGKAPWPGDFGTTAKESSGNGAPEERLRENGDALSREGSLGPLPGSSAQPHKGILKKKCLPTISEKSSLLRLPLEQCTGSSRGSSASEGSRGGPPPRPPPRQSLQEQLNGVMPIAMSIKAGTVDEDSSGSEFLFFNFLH
Sequence of UniProt O00469 (O00469 whole entry): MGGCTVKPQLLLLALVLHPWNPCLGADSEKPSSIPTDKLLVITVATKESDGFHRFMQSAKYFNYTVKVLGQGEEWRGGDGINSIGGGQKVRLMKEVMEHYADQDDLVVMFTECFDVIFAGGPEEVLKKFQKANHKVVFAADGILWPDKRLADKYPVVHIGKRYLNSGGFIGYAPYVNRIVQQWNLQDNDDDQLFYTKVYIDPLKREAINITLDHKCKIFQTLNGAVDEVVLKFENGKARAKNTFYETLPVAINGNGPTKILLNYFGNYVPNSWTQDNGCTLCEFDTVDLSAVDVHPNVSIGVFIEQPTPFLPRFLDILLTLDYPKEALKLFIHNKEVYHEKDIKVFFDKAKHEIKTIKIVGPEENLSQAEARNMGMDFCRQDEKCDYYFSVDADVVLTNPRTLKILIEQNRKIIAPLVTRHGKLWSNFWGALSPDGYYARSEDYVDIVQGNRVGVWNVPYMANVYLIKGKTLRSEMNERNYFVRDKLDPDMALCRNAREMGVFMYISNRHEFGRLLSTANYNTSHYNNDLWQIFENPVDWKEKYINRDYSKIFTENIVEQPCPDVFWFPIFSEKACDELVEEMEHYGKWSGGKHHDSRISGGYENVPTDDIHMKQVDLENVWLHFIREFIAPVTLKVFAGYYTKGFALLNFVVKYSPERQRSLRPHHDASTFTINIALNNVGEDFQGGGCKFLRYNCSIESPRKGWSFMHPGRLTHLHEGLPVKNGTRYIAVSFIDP
Sequence of UniProt Q9NV96 (Q9NV96 whole entry): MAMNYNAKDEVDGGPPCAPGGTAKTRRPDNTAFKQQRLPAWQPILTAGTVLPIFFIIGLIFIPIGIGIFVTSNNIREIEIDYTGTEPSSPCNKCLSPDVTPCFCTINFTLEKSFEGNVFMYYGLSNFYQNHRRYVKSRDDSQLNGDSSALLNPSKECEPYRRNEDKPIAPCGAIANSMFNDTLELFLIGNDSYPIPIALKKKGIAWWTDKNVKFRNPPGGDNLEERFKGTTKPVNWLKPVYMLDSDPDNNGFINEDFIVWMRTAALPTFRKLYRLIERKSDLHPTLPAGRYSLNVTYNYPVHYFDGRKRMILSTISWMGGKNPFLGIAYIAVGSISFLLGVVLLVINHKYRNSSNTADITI
Sequence of UniProt Q92854 (Q92854 whole entry): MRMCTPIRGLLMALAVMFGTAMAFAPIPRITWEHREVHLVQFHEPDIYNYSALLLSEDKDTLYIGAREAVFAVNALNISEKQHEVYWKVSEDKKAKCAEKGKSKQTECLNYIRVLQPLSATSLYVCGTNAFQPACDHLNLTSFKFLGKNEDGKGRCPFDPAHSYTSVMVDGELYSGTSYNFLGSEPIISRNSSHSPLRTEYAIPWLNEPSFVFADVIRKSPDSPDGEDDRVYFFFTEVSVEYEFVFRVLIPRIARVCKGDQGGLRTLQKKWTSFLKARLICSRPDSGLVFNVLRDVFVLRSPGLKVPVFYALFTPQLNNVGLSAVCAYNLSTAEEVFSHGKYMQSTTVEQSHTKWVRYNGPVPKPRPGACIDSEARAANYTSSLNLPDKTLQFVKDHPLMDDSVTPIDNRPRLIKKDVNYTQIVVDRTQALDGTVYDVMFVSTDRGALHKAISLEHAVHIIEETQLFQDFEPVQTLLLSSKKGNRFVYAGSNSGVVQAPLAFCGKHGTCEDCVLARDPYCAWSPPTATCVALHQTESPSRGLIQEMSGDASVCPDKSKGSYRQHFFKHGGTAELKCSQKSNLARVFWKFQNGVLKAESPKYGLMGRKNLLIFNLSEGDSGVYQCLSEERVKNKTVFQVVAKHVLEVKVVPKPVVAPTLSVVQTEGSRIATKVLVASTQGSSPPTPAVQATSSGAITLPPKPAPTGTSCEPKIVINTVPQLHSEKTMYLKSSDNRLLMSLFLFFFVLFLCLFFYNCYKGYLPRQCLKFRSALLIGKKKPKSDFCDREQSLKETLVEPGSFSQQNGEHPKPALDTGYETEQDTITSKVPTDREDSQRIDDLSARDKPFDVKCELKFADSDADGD

Compound in the experiment: C#CCNC(=O)CCSSCCC(=O)NCCc1ccc(C=O)c(C=O)c1
In words: lysine labeling ratio R10:1 (500 µM / 50 µM probe), SILAC-ABPP in living cells; higher = lower intrinsic lysine reactivity toward the probe, active = 2 or less. Particulars: HeLa; probe concentrations 500 vs 50 µM. The procedure, abridged:
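Measurements came from LC-MS/MS on a TIMS-TOF Pro of mixed SILAC light and heavy HeLa lysates after click to biotin-azide, trypsin digestion, neutravidin capture, DTT release and alkylation. Before lysis, the living cells sat in PBS at room temperature with 50 µM or 500 µM of an alkyne-tagged, disulfide-linked lysine probe, and labels were swapped forward and reverse. R per lysine is the median across both swap directions of the filtered median high-probe/low-probe MS1 peptide ratio. The cap is 20.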
“CELSR2 (lysine site: K2121) (UniProt Q9HCU4)”: the “lysine labeling ratio R10:1” value was 2.98. The value for “FLNA (lysine site: K1491) (UniProt P21333)” was 2.1; that for AK2 (lysine site: K28) (UniProt P54819) was 10.2; that for “SPTAN1 (lysine site: K441) (UniProt Q13813)” was 2.17. In the case of “KPNB1 (lysine site: K376) (UniProt Q14974)”, the “lysine labeling ratio R10:1” value is 2.54. With “PLOD2 (lysine site: K593) (UniProt O00469)”, the “lysine labeling ratio R10:1” value was 1.21 (active).

With “EZR (lysine site: K438) (UniProt P15311)”, the “lysine labeling ratio R10:1” value is 3.51. In the case of UniProt Q15149 (lysine site: K4027) it was 2.34; in that of “PTPRM (lysine site: K231) (UniProt P28827)”, 1.53 (active). In the case of “ATP6AP1 (lysine site: K380) (UniProt Q15904)” it was 1.79 (active); in that of “SMC2 (lysine site: K963) (UniProt O95347)”, 2.26.

For the target “TMEM30A (lysine site: K279) (UniProt Q9NV96)”, the “lysine labeling ratio R10:1” value is 1.73 (active).

Consider “Q95604 (lysine site: K210) (UniProt P10321)”, for which the “lysine labeling ratio R10:1” value is 6.33. In the case of UniProt Q00341 (lysine site: K494) it was 2.15; in that of “SEMA4D (lysine site: K219) (UniProt Q92854)”, 2.27. In the case of “HSPA5 (lysine site: K213) (UniProt P11021)” it was 5.61. With “STOML2 (lysine site: K187) (UniProt Q9UJZ1)”, the “lysine labeling ratio R10:1” value was 1.1 (active).

Values taken from the supplement of paper PMC11001985.
